The list is not random: actives were taken first. Their share in the collection is about 21%.
IL-1B inflam inh: qHTS for Inhibitors of Inflammasome Signaling: IL-1-beta AlphaLISA Primary Screen. THP-1 LPS/ATP IL-1B secretion, AlphaLISA, 16 h; stronger effect = lower value. actives 4.7% (n = 360,000). activity change, % at 57.5 µM; in the data active = activity change below about -50%; inconclusive = mostly about -30% to -49%; also: % is scaled to controls: 0 for no effect and ±100 for the full control effect
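Secreted IL-1B measured by AlphaLISA bead assay after 16 h compound exposure of THP-1 cells; compounds (final up to 57.5 uM) added 1 h before LPS (250 ng/mL) and ATP (1.25 mM) stimulation; lower signal means less secretion.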
TDP1 cell noCPT: qHTS for Inhibitors of human tyrosyl-DNA phosphodiesterase 1 (TDP1): qHTS in cells in absence of CPT | DT40 Tdp1-/- hTDP1 cells, no CPT, ATP luminescence, 48 h | Potency, µM (series often up to 46.2 µM), without a hit: at the highest dose activity change, negative = growth inhibition, usual class: inhibitors | actives 15% (n = 420,000) | AID 686978, 2013; also: potency is read from the fitted curve at half-maximal effect; % is scaled to controls: 0 for no effect and ±100 for the full control effect; nearly all actives have a fitted effect of over 55% in size
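Readout: luminescence from CellTiter-Glo after 30 min in the dark at RT. Cells: DT40 Tdp1-/- with stable hTDP1, 400/well. Exposure: compounds alone, ≥48 hr, 37 °C.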
ClpP mod: qHTS Assay for Activators of ClpP; ATP-dependent Clp protease proteolytic subunit (Bacillus subtilis (strain 168)), P80244; purified B. subtilis ClpP, FRET peptide cleavage, 20 min; Potency, µM (titrated, usually from 57.5 µM), for the others: at the top dose activity change, negative = active; actives 1.9% (n = 340,000); AID 651965, 2013; active = well fitted falling curve with a large enough effect; inconclusive = small, poorly fitted or top-dose-only effect; inactive = no such curve, though single readings can be large or run the other way; also: potency is read from the fitted curve at half-maximal effect; the source files actives as falling curves though it sought activators and does not explain the sign; nearly all actives have a fitted effect of over 65% in size
Target sequence (P80244 whole entry, looked up): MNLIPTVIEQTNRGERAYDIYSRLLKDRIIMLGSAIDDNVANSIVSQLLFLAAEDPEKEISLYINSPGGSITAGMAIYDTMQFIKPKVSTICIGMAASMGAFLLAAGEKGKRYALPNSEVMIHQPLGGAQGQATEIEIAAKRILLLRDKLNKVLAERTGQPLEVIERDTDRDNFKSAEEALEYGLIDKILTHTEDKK
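Buffer: 100 mM Tris/HCl pH8, 100 mM KCl, 0.05% low protease BSA, 2.5% glycerol, 0.01% Tween-20. ClpP 10 microg/mL final; 20 min RT; delta FRET normalized to ADEP and DMSO controls.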
D3 antag: qHTS of D3 Dopamine Receptor Antagonist: qHTS; D3R cells, DiscoveRx beta-arrestin luminescence, antagonist mode; stronger effect = lower value; AID 652054, 2013; actives 2.5% (n = 360,000); max response, negative = inhibition, %; D(3) dopamine receptor (Homo sapiens), P35462; in the data active = max response below about -50%; inconclusive = no clear call, values can overlap the other calls; also: % is scaled to controls: 0 for no effect and ±100 for the full control effect
Target sequence (P35462 whole entry, looked up): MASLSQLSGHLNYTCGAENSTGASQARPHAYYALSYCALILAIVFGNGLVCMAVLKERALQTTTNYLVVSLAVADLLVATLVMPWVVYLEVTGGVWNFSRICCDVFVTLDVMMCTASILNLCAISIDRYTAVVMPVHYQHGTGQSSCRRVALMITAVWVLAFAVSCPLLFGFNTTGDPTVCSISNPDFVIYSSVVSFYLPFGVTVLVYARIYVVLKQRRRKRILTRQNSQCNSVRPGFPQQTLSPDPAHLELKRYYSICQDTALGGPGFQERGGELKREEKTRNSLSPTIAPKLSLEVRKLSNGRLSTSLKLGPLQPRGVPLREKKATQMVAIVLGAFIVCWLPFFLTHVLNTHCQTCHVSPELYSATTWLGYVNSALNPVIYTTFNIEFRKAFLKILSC
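Cells expressing the human receptor were seeded at 1500 cells/well, incubated overnight at 37 degrees C in 5% CO2, then exposed to library compounds with dopamine controls for 90 minutes at 37 degrees C before luminescent detection.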
D3 ag: qHTS of D3 Dopamine Receptor Agonist: qHTS. D(3) dopamine receptor (Homo sapiens), P35462. D3R DiscoveRx beta-arrestin cells, luminescence, 90 min. max activation, %. actives 0.58% (n = 410,000). AID 652048, 2013; in the data active = max activation above about 30%; also: 0% is about no effect
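Agonist mode: compounds and dopamine controls were applied to plated cells for 90 min at 37 degrees C after an overnight attachment at 1500 cells/well. Luminescent read-out followed 30 - 60 minutes at room temperature with DiscoveRx detection reagent.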
TDP1 cell CPT: qHTS for Inhibitors of human tyrosyl-DNA phosphodiesterase 1 (TDP1): qHTS in cells in presence of CPT | chicken DT40 Tdp1-/-;hTDP1 cells + 20 nM CPT, ATP luminescence, 48 h | Potency, µM (top dose mostly 46.2 µM), without a hit: at the highest dose activity change, negative = growth inhibition, hits mostly inhibitors | actives 12% (n = 420,000); also: potency is read from the fitted curve at half-maximal effect; % is scaled to controls: 0 for no effect and ±100 for the full control effect; nearly all actives have a fitted effect of over 55% in size
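Cell growth measured by CellTiter-Glo luminescence after a minimum 48 h, 37 C compound exposure with 20 nM CPT in Tdp1-knockout DT40 cells stably expressing hTDP1, seeded 400/well; qHTS titration format.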
Numbers without * were called inactive. Unless noted, calls follow the shape of the dose curve; as a rule, active = well fitted inhibition curve with a large enough effect; inconclusive = small, poorly fitted or top-dose-only effect; inactive = flat fitted curve, though single readings scatter.

`O=[N+]([O-])c1ccc(CNc2ccc(F)cc2)s1` gave IL-1B inflam inh -85*, TDP1 cell noCPT inconclusive, ClpP mod 1%, D3 antag -2, D3 ag 2 and TDP1 cell CPT -14%.
Screening COC(=O)N1CCN(c2ccc(Cl)c(Cl)c2)CC1 returned IL-1B inflam inh -7, TDP1 cell noCPT inconclusive, ClpP mod 1%, D3 antag 24, D3 ag 8 and TDP1 cell CPT inconclusive.
Screening COc1cc(NC(=O)CN(C)CCOc2ccccc2)c(C)cc1[N+](=O)[O-] returned IL-1B inflam inh -19, TDP1 cell noCPT inconclusive, ClpP mod 2%, D3 antag -19, D3 ag 2 and TDP1 cell CPT inconclusive.
COCCNC(=O)/C(C#N)=C/C=C/c1ccccc1 was read as IL-1B inflam inh -93*, TDP1 cell noCPT inconclusive, D3 antag -28, D3 ag -11 and TDP1 cell CPT -25%.
CN(C)C1=NC[C@H](Cc2ccccc2)N1CC1CCCC1 was read as IL-1B inflam inh 10, TDP1 cell noCPT 23µM*, ClpP mod -1%, D3 antag -1, D3 ag -4 and TDP1 cell CPT 15µM*.
Screening O=S(=O)(c1ccc(Cl)cc1)N1CCN(Cc2ccc(O)c3ncccc23)CC1 returned IL-1B inflam inh 38, TDP1 cell noCPT 5.8µM*, ClpP mod 0%, D3 antag -12, D3 ag -8 and TDP1 cell CPT 6.5µM*.
COc1ccccc1N1CCN(c2nc3c(S(=O)(=O)c4ccccc4)nnn3c3ccc(Cl)cc23)CC1 was read as TDP1 cell noCPT -23%, ClpP mod -6%, D3 ag 10 and TDP1 cell CPT 6%.
`O=C(Cc1ccccc1)Nc1ncccn1` gave IL-1B inflam inh 20, TDP1 cell noCPT 4%, ClpP mod 0%, D3 antag 2, D3 ag -16 and TDP1 cell CPT 8%.
For COc1ccc(NC(=O)c2cc3ccccc3cc2OC)cc1OC the results were IL-1B inflam inh -20, TDP1 cell noCPT 18µM*, ClpP mod -1%, D3 antag 12, D3 ag 0 and TDP1 cell CPT inconclusive.
Screening CS(=O)(=O)Nc1cccc(NC(=O)c2cccc3c(-c4ccc(F)c(F)c4)coc23)c1 returned IL-1B inflam inh inconclusive, TDP1 cell noCPT inconclusive, ClpP mod 4%, D3 antag 8, D3 ag 3 and TDP1 cell CPT 15µM*.
`COc1cc(OC)c2c(-c3cccc(-c4cccc(C)c4)c3)cc(=O)oc2c1` gave IL-1B inflam inh 86, TDP1 cell noCPT 3.7µM*, ClpP mod 22µM*, D3 antag -1, D3 ag 0 and TDP1 cell CPT 4.1µM*.
Screening CCCCOc1ccc(-c2nn(-c3ccccc3)cc2C2NC(=O)NC(C)=C2C(=O)OCC)cc1 (centres undefined) returned TDP1 cell noCPT inconclusive, ClpP mod -9%, D3 ag 13 and TDP1 cell CPT inconclusive.
CCCCCOC(=O)Cc1c(O)c2ccccc2n(C)c1=O was read as IL-1B inflam inh -20, TDP1 cell noCPT 16µM*, ClpP mod 28µM*, D3 antag inconclusive, D3 ag -8 and TDP1 cell CPT 16µM*.
For COc1ccc(S(=O)(=O)N2CCC(C(=O)N3CCN(c4ccccc4OC)CC3)CC2)cc1 the results were IL-1B inflam inh -12, TDP1 cell noCPT inconclusive, ClpP mod -5%, D3 antag -25, D3 ag 2 and TDP1 cell CPT inconclusive.
`Cc1ccccc1N=C1Nc2ccccc2N[C@]12C[C@H]1CCCC(=O)N3CC[C@@H](C2)[C@@H]13` gave TDP1 cell noCPT -24%, ClpP mod 0% and TDP1 cell CPT 8%.
For O=C(Nc1cc(C(F)(F)F)ccc1Cl)c1cc(-c2ccc3c(c2)OCCO3)on1 the results were TDP1 cell noCPT inconclusive, ClpP mod inconclusive, D3 ag 2 and TDP1 cell CPT inconclusive.
For CC1CCC(NC(=O)C2(C)Cc3ccccc3C(=O)N2Cc2ccc(F)cc2)CC1 (centres undefined) the results were TDP1 cell noCPT inconclusive, ClpP mod -13%, D3 ag 1 and TDP1 cell CPT inconclusive.
Screening CCc1cccc(-n2c(C)nc3c(cnn3-c3ccc(C)c(C)c3)c2=O)c1 returned TDP1 cell noCPT 23µM*, ClpP mod -6%, D3 ag 6 and TDP1 cell CPT -74%.
For O=C(CN1CCC(O)(c2cccc(F)c2)CC1)NCCc1c[nH]c2ccccc12 the results were IL-1B inflam inh -11, TDP1 cell noCPT inconclusive, ClpP mod -8%, D3 antag -20, D3 ag -17 and TDP1 cell CPT inconclusive.
For C=CCn1c(C)c(C(C)=O)c(N2CCN(c3ccccc3)CC2)nc1=S the results were IL-1B inflam inh -8, TDP1 cell noCPT inconclusive, ClpP mod 0%, D3 antag 7, D3 ag -6 and TDP1 cell CPT inconclusive.
For CCOc1ccccc1C1c2[nH]c3ccccc3c2C[C@H]2C(=O)N(C3CCN(Cc4ccccc4)CC3)CC(=O)N12 (some centres undefined) the results were IL-1B inflam inh inconclusive, TDP1 cell noCPT 16µM*, ClpP mod -6%, D3 antag -105*, D3 ag -38 and TDP1 cell CPT 5.8µM*.
For O=C(CNC(=O)c1ccccc1)Sc1ccccc1 the results were IL-1B inflam inh -29, TDP1 cell noCPT 18µM*, D3 antag 1, D3 ag -4 and TDP1 cell CPT inconclusive.
`O=C1SC(SCc2ccccc2)=N/C1=C\c1ccc(C(=O)O)cc1` gave IL-1B inflam inh -58*, TDP1 cell noCPT -9%, D3 antag -29, D3 ag -4 and TDP1 cell CPT 27%.
`CC1(C)CC(=O)C2=C(C1)N=C1SCCC(=O)N1C2c1ccccc1` (centres undefined) gave IL-1B inflam inh -22, TDP1 cell noCPT inconclusive, ClpP mod 2%, D3 antag -53*, D3 ag -2 and TDP1 cell CPT -17%.
O=C(c1cnccn1)N1CCC2(CC1)CN(c1ccccn1)C2 was read as TDP1 cell noCPT 0% and TDP1 cell CPT 2%.
